This is part of a sample that, as a whole, favours compounds with a hit. Of some 79,000 tested, about 15% had one in any assay. Activity calls are given as the source filed them. No stated cut-off is given here; in the data, active means growth inhibition above about 70%; inactive means the rest.
Experiments:
[1] = NCI Yeast Anticancer Drug Screen. Data for the rad50 strain (AID 155);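 further: 0% = growth of vehicle-only cultures of the same strain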; settings: S. cerevisiae rad50 strain growth inhibition; at 50.0 µM; active compounds read high
Procedure, shortened: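 Yeast carrying a defined DNA repair defect were exposed to test compounds, and growth was compared with vehicle-treated controls to give percent inhibition.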

[2] = NCI Yeast Anticancer Drug Screen. Data for the mec2-1 strain (AID 157); settings: S. cerevisiae mec2-1 strain, at 50.0 µM, active compounds read high
Procedure, shortened: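 Growth inhibition is read against vehicle-treated controls after compound exposure of the mec2-1 yeast strain, which is defective in DNA damage repair or cell cycle control.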

[3] = NCI Yeast Anticancer Drug Screen. Data for the sgs1 mgt1 strain (AID 161);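 further: 0% = growth of cultures given vehicle only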; settings: S. cerevisiae sgs1 mgt1 strain, at 50.0 µM, active compounds read high
Procedure, shortened: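 Percent growth inhibition was derived by comparing compound-exposed mutant yeast with vehicle-exposed cultures. The strain carries alterations in DNA damage repair.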

[4] = NCI Yeast Anticancer Drug Screen. Data for the cln2 rad14 strain (AID 165);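 further: 0% = growth equal to vehicle treated cultures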; settings: S. cerevisiae cln2 rad14 strain, at 50.0 µM, active compounds read high
Procedure, shortened: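 Growth inhibition, relative to vehicle-treated controls, is the read-out. The test organism is a yeast strain with defined genetic alterations, cln2 rad14.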

[5] = NCI Yeast Anticancer Drug Screen. Data for the bub3 strain (AID 167); settings: S. cerevisiae bub3 mutant strain, at 50.0 µM, active compounds read high
Procedure, shortened: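 Compounds were applied to a genetically altered yeast strain carrying a cell-cycle control defect. Growth inhibition was scored against vehicle-treated controls.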

[6] = NCI Yeast Anticancer Drug Screen. Data for the mlh1 rad18 strain (AID 175); settings: S. cerevisiae mlh1 rad18 strain growth inhibition; at 50.0 µM; active compounds read high
Procedure, shortened: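 Cells of a genetically altered yeast strain, deficient in DNA damage repair, were treated with compound. Their growth was then compared with that of vehicle-treated cultures to give inhibition.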

Measured: growth inhibition

OCCSCCCCCCSCCO
inactive: [1] 6.95% | [2] 1.7% | [3] 5.85% | [4] 10.6% | [5] 2.7% | [6] 5.8%

Oc1ccccc1-c1n[nH]c(=S)n1/N=C/c1ccc(-c2ccc(Br)cc2)o1
inactive: [1] -30.5% | [2] -19.2% | [3] -29.2% | [4] -4.35% | [5] -20.1% | [6] -42.9%

CCCCCCCCCCCCCCCCNc1nc(=O)n(C2CC(O)C(COP(=O)(O)OC3CC(n4cc(F)c(=O)[nH]c4=O)OC3CO)O2)cc1F (stereo unspecified)
inactive: [1] -2.05% | [2] -6.05% | [3] -25.9% | [4] 0.95% | [5] -42.6% | [6] -31.6%

O=P(O)(O)OC1OC(n2cnc3c(NCc4ccc(F)cc4)ncnc32)C(O)C1O (stereo unspecified)
inactive: [1] 0.3% | [2] 2.3% | [3] -13.1% | [4] -18.2% | [5] 2% | [6] -25.7%

O=C1CCCC2OC2[C@H]2CCCCCC[C@@H]12 (stereo partly specified)
inactive: [1] 2.5% | [2] 0.9% | [3] 4.8% | [4] 3.15% | [5] -2.35% | [6] 7.85%

C/C(=N\N=C(\Cc1ccccc1)c1ccccc1)c1ccccc1
inactive: [1] 1.7% | [2] 3.95% | [3] -11.6% | [4] -25.2% | [5] -1.65% | [6] 2.8%

O=[N+]([O-])c1ccc(N=NNc2ccc(N=Nc3ccccc3)cc2)cc1
inactive: [1] 12.1% | [2] -18.8% | [3] -1% | [4] 6.7% | [5] 0.1% | [6] 4.6%

CCCCNC(=O)/C=C\C(=O)O
inactive: [1] 5.95% | [2] -10.3% | [3] -1.65% | [4] 2.75% | [5] -8.5% | [6] 1.45%

Cc1ccc(NC(=O)CC2Sc3ccccc3NC2=O)c(C)c1 (stereo unspecified)
inactive: [1] -7.6% | [2] -7.35% | [3] 7.5% | [4] -4.4% | [5] -20.3% | [6] -11.8%

COc1cccc(OC(=O)Nc2cccc(Cl)c2)c1
inactive: [1] 38.2% | [2] 38.4% | [3] 49.4% | [4] 38.8% | [5] 41.5% | [6] 51.6%

O=c1[nH]cnc2c1cnn2Cc1ccccc1
inactive: [1] 4.1% | [2] -4.85% | [3] 1.2% | [4] 2.1% | [5] 26.1% | [6] 1.95%

O=c1c2ccccc2oc2nc3ccc(Cl)cc3n12
inactive: [1] -6.3% | [2] -7.5% | [3] 0.45% | [4] -30.9% | [5] 10.6% | [6] -1.85%

COc1ccc(-c2cc(-c3cc(C)cc(Br)c3O)no2)cc1
inactive: [1] -6.55% | [2] -13.3% | [3] -10.8% | [4] -3.2% | [5] -4.4% | [6] 14.3%

Clc1nc(C(Cl)Cl)nc2ccccc12
inactive: [1] 9.65% | [2] 10.8% | [3] 14.2% | [4] 2.9% | [5] 16.1% | [6] 12.4%

NC(N)=NS(=O)(=O)c1ccc(NC(=O)c2ccc(Cl)c3c(Nc4ccc(S(=O)(=O)N=C(N)N)cc4)c4ccccc4nc23)cc1
inactive: [1] 32.2% | [2] 31.6% | [3] 30.9% | [4] 34.5% | [5] 10.2% | [6] 29.1%

CCCCSc1nc2ccc([N+](=O)[O-])cc2s1
inactive: [1] 40.6% | [2] -4.2% | [3] 37.5% | [4] 2.1% | [5] 4.45% | [6] 12.9%

COc1ccc(/C(N)=N/OCc2ccc(C#N)cc2)cc1
inactive: [1] -13.5% | [2] -21.4% | [3] -3.2% | [4] 10.3% | [5] 20.7% | [6] -25.8%

O=C(Cc1n[nH]c(=S)nc1CC(=O)c1cccnc1)c1cccnc1
inactive: [1] 7.8% | [2] 12.2% | [3] 16.1% | [4] -1% | [5] 26.8% | [6] 2.7%

CN(C)c1ccc2c(c1)Cc1cc(NC(=O)CCC(=O)O)ccc1-2
inactive: [1] 8.7% | [2] 6.4% | [3] 19.4% | [4] -1.6% | [5] 8.85% | [6] 14.3%

N#CCC(=O)O
inactive: [1] -0.2% | [2] 6.5% | [3] -4.3% | [4] 2.05% | [5] -3.2% | [6] -9%

COCC1CCCCC1O (stereo unspecified)
inactive: [1] -9.95% | [2] 7.15% | [3] 3.05% | [4] 26.8% | [5] 18.1% | [6] -2.35%

CSc1ccc(NC(=O)Oc2cc(C)c(Cl)cc2C(C)C)cc1
active: [2] 94.8% | [3] 91.8% | [5] 97.8% | [6] 93.5%
inactive: [1] 39.6% | [4] 15.8%

Cc1ccc2cccc(CCOC(=O)c3ccc([N+](=O)[O-])cc3)c2c1
inactive: [1] -13.5% | [2] -19.1% | [3] -15.3% | [4] -19.1% | [5] -8.35% | [6] 4.7%

CC(C)(O)CC(=O)/C=C\c1ccc2c(c1)OCO2
inactive: [1] 25.9% | [2] 27.9% | [3] 10.1% | [4] -11.9% | [5] -4.4% | [6] 4.35%

O=S1Nc2ccccc2[C@H]2[C@@H]1[C@H]1O[C@@H]2c2ccccc21 (stereo partly specified)
inactive: [1] -3.6% | [2] -5.65% | [3] -23.6% | [4] -27.6% | [5] -6.6% | [6] -0.85%

CNC1(C(N)=O)CCN(Cc2ccccc2)CC1
inactive: [1] -14.7% | [2] -10.3% | [3] -25.8% | [4] 0.75% | [5] -3.6% | [6] -8.35%

O=c1ccc(-c2ccccc2)n[nH]1
inactive: [1] -25.4% | [2] -0.2% | [3] -28.3% | [4] 5% | [5] -25.8% | [6] -23.9%

CCCCC(CC)CN(CCOC(=O)c1cc2ccccc2oc1=O)CC(CC)CCCC (stereo unspecified)
inactive: [1] 20.8% | [2] -4.2% | [3] 48.8% | [4] 55% | [5] 20.8% | [6] 31.8%

CC(=O)c1ccc(N=C2C=CC(=O)O2)cc1
inactive: [1] 6.85% | [2] -14.9% | [3] -11.1% | [4] -21.5% | [5] -4.65% | [6] 7.65%

CC(=O)c1ccc(OCc2ccccc2)c(OCc2ccccc2)c1
inactive: [1] 2.45% | [2] 0.8% | [3] 22.8% | [4] 10.9% | [5] 22.1% | [6] 11.2%

CCCCNc1ccccc1
inactive: [1] 30.4% | [2] 6.3% | [3] 28.8% | [4] -21% | [5] -6.25% | [6] 42.5%

Cc1nc2c(=O)n(C)c(=O)n(C)c2nc1CCC(=O)O
inactive: [1] -16.1% | [2] -3.9% | [3] -1.4% | [4] -52.5% | [5] 5.2% | [6] -5.6%

Cn1c[n+](C)c([S-])n1
inactive: [1] -13.2% | [2] 2.6% | [3] -12.1% | [4] -8.45% | [5] 3% | [6] -5.25%

Nc1[nH]c(=S)[nH]c(=O)c1NS(=O)(=O)c1ccccc1
inactive: [1] 3.65% | [2] -1.6% | [3] 12.6% | [4] -4.85% | [5] -10.2% | [6] 18.4%

CCCCCCCCCCCCCCCO
inactive: [1] 0.45% | [2] -20.4% | [3] -2.45% | [4] -7.35% | [5] -7.25% | [6] 8.4%

CC(=O)NCCNC(=O)c1ccc(C)c(OCc2ccccc2)c1[N+](=O)[O-]
inactive: [1] 7% | [2] 11.7% | [3] -1% | [4] -26.2% | [5] -1.6% | [6] 4.45%

COC(=O)C1(CC(=O)c2cccs2)NC(=S)NC(=O)C1C#N (stereo unspecified)
inactive: [1] 9.4% | [2] 3.55% | [3] -7.5% | [4] -3.35% | [5] -11.3% | [6] 2.55%

CCOC(CO)OCC
inactive: [1] 28.9% | [2] -0.25% | [3] -3.4% | [4] 8.95% | [5] 13.6% | [6] -8%

CC[n+]1ccccc1Br
inactive: [1] 19.2% | [2] 18.6% | [3] 10.1% | [4] -7.4% | [5] 6.05% | [6] 18.6%

C=C1CC(C)(Cn2cnc3c(=O)[nH]cnc32)OC1=O (stereo unspecified)
inactive: [1] 18.1% | [2] 22.7% | [3] 12.9% | [4] 8% | [5] 16.6% | [6] 21.6%

Cc1cc(Cl)ccc1NC(=O)/C(=N\NC(C)(C)C)C(C#N)c1nc(-c2ccc([N+](=O)[O-])cc2)cs1 (stereo unspecified)
inactive: [1] 23.8% | [2] 8.95% | [3] 3.85% | [4] 25.7% | [5] 4.25% | [6] -10.8%

Reference: PubChem BioAssay (NCI)
